Source: PubChem BioAssay AID1159580 (chemical genetic matrix, 2015)
In all, about 5,500 compounds went through this assay and about 2,000 (36%) were called active. Inconclusive results (about 18%) are left out. Rule as the data show it: active = normalized growth mostly below about 0.91 (no sharp cut-off); inconclusive = no clear call, values can overlap the other calls; inactive = mostly above about 0.92. The list shows a part of the results.

Test: chemical genetic growth profiling, strain panel (AID 1159580);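 also: tested at 20 µM; growth read once vehicle control cultures reached saturation at 30 °C; 1 = growth at the plate median or of vehicle wells; lower values mean less growth of the strain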
Conditions: S. cerevisiae deletion strains, growth OD
[1] = locus YAL013W, strain DEP1, hits give low values
[2] = locus YGR078C, strain PAC10, hits give low values
[3] = locus YJR075W, strain HOC1, hits give low values
[4] = locus YNL322C, strain KRE1, hits give low values
[5] = locus YPL055C, strain LGE1, hits give low values
[6] = locus YPL241C, strain CIN2, hits give low values
[7] = locus YHR030C, strain SLT2, hits give low values

Measured: normalized growth

COc1ccc2c(c1)C13CCCCC1C(C2)N(C)CC3 (stereo unspecified)
inactive: [1] 1.02 | locus YAL040C, strain CLN3, hits give low values 0.995 | locus YCL061C, strain MRC1 (second series), hits give low values 1 | locus YDR363W, strain ESC2, hits give low values 0.952 | locus YER002W, strain NOP16, hits give low values 1 | [2] 0.995 | locus YGR229C, strain SMI1, hits give low values 0.991 | [3] 0.985 | locus YNL128W, strain TEP1, hits give low values 1.01 | locus YNL175C, strain NOP13, hits give low values 1.01 | locus YNL197C, strain WHI3, hits give low values 1.01 | locus YNL224C, strain SQS1, hits give low values 1.01 | [4] 1 | locus YOR083W, strain WHI5 (second series), hits give low values 0.97 | [5] 0.967 | [6] 0.998

CC[C@@H](CO)NC(=O)[C@@H]1C=C2c3cccc4c3c(cn4C)C[C@H]2N(C)C1
inactive: [7] 1 | locus YHR079C, strain IRE1, hits give low values 0.989 | locus YJL095W, strain BCK1, hits give low values 0.981 | locus YJR066W, strain TOR1, hits give low values 0.926 | locus YLR113W, strain HOG1, hits give low values 1.02 | locus YNL183C, strain NPR1, hits give low values 0.928 | locus YOR231W, strain MKK1, hits give low values 1 | locus YPL256C, strain CLN2, hits give low values 0.973

CCOC(=O)CC(=O)CSc1nnc(N)s1
inactive: [1] 0.998 | locus YBR229C, strain ROT2, hits give low values 0.988 | locus YCL061C, strain MRC1, hits give low values 1.04 | locus YDL101C, strain DUN1, hits give low values 1.04 | locus YDR150W, strain NUM1, hits give low values 1 | locus YEL061C, strain CIN8, hits give low values 1 | [2] 1.02 | [7] 1.13 | locus YHR087W, strain rtc3, hits give low values 0.992 | locus YJR043C, strain POL32, hits give low values 1.06 | [3] 1.01 | locus YLR039C, strain RIC1, hits give low values 1 | locus YLR058C, strain SHM2 (second series), hits give low values 0.999 | locus YLR085C, strain ARP6, hits give low values 1.04 | locus YLR262C, strain YPT6, hits give low values 1.01 | locus YML094W, strain GIM5, hits give low values 1.02 | locus YMR219W, strain ESC1, hits give low values 1 | locus YMR263W, strain SAP30, hits give low values 1.02 | locus YMR307W, strain GAS1, hits give low values 0.985 | locus YNL153C, strain GIM3, hits give low values 1.05 | locus YNL298W, strain CLA4 (second series), hits give low values 1.05 | [4] 1.02 | locus YNR030W, strain Alg12, hits give low values 1.02 | locus YOL006C, strain TOP1, hits give low values 1.13 | [5] 0.978 | [6] 1.02 | locus YPR135W, strain CTF4, hits give low values 1.11
